# In the library only some 7.3% were active in any assay of this set; here they are far more common.
# Rab9 promoter act – qHTS Assay for Rab9 Promoter Activators | 320,000 tested, 2.8% active | AID 485297, 2010 | Potency, µM (series often up to 9.22 µM), for the others: at the highest dose activation, negative = inhibition, actives largely listed as activators | Huh7 Rab9 promoter-luciferase reporter, luminescence, 24 h; further: % of control where 0% means no effect; nearly all actives have a fitted effect of over 60% in size
#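 Quantitative HTS format; Huh7 Rab9-luciferase reporter cells (1500/well) receive compound 2 h post-plating, incubate 24 h at 37 °C, then get luciferase reagent for 10 min before luminescence reading.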
# FLuc counter – qHTS profiling assay for firefly luciferase inhibitor/activator using purifed enzyme and Km concentrations of substrates (counterscreen for miR-21 project); Luciferin 4-monooxygenase (Photinus pyralis), P08659; purified FLuc, Km substrates, luminescence inhibition; Potency, µM (series often up to 57.5 µM), inactives show at the highest dose activity change, negative = inhibition, actives largely listed as inhibitors; 360,000 tested, 6.9% active; AID 588342, 2011;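 further: plate controls were vehicle for no effect and reference inhibitor for full effect; nearly all actives have a fitted effect of over 55% in size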
# Target sequence (P08659 whole entry, looked up): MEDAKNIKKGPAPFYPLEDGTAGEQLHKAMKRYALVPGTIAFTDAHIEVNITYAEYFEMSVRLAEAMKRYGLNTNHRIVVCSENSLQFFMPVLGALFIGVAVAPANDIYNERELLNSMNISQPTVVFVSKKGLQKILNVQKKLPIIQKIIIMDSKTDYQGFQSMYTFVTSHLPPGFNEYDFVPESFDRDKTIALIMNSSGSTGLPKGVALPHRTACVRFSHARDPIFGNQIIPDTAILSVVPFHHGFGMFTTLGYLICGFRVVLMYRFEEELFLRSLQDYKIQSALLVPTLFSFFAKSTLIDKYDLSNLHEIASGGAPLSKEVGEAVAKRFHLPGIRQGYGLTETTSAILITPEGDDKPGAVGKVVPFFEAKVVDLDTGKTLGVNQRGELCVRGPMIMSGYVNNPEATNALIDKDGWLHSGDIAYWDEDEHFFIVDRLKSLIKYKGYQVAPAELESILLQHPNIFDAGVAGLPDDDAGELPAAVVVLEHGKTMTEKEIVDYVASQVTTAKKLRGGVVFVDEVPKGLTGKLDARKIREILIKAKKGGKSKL
#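 Biochemical qHTS of compounds, final roughly 60 µM downward over six points, against 10 nM purified firefly luciferase using Km concentrations of substrates (10 uM D-luciferin, 10 uM ATP) in Tris acetate pH 7.5 buffer; luminescence output.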
# ELG1 genotoxic – qHTS screen for small molecules that induce genotoxicity in human embryonic kidney (HEK293T) cells expressing luciferase-tagged ELG1 | HEK293T ELG1-luciferase reporter, luminescence, 16 h | Potency, µM (titrated, usually from 46 µM), without a hit: top-dose activity change, positive = activation, usual class: activators | 330,000 tested, 1.3% active; further: % of control where 0% means no effect; nearly all actives have a fitted effect of over 60% in size
#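 ELG1-luciferase HEK293T cells, 2,000/well; compound pinned in; 16 hr, 37 °C, 5% CO2; ONE-Glo, 30 min RT; luminescence on CCD imager.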
# SMN2 splice enh – qHTS Assay for Enhancers of SMN2 Splice Variant Expression; 210,000 tested, 2.8% active; AID 1458, 2008; HEK293 SMN2-luciferase splicing reporter, luminescence, 30-36 h; Potency, µM (doses to about 46.1 µM), inactives show at the highest dose activity change, positive = activation, usual class: activators; further: % of control where 0% means no effect; nearly all actives have a fitted effect of over 55% in size
#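 qHTS luciferase splicing reporter: luminescence rises when SMN2 exon 7 is included in transfected HEK293 cells. Compound exposure lasted 30-36 h at 37C, with 4.5 mM final sodium butyrate as control, followed by a ONE-Glo read.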
# KinaseGlo FLuc – Counterscreen for Luciferase (Kinase-Glo TM) Inhibition | Luciferin 4-monooxygenase (Photuris pensylvanica), Q27757 | Kinase-Glo luciferase, ATP luminescence, 8 min | Potency, µM (doses to about 38.3 µM), for inactives: at the top dose activity change, negative = inhibition, usual class: inhibitors | 200,000 tested, 0.28% active | AID 1379, 2008; further: on the % scale 0 is the no-effect control and ±100 the full control effect; nearly all actives have a fitted effect of over 60% in size
#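 Compound is pinned into ATP-containing buffer (10 uM ATP, imidazole pH 7.2, 7 mM MgCl2). Kinase-Glo luciferase reagent is then added. Light output is recorded following an 8-min room-temperature incubation.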
# NPC1 promoter act – qHTS Assay for NPC1 Promoter Activators; Huh7 NPC1 promoter luciferase reporter, 24 h; Potency, µM (titrated, usually from 9.22 µM), without a hit: top-dose activation, most hits filed as activators; 320,000 tested, 2.4% active; AID 485313, 2010; further: % of control where 0% means no effect; nearly all actives have a fitted effect of over 60% in size
#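 Luminescence from an NPC1 promoter-driven luciferase reporter in stably transfected Huh7 cells was measured after 24 h compound treatment at 37 °C, followed by 10 min ambient incubation with luciferase detection reagent.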
# Numbers without * were called inactive; ? = inconclusive; . = no result given; [ ] = remark or other dose. The call rests on the fitted dose curve; in most records, active means well fitted curve in the direction sought with a large enough effect; inconclusive means small, poorly fitted or top-dose-only effect, or another doubt; inactive means no such curve, though single readings can be large; an effect the other way counts as inactive or inconclusive. Potency means the concentration at half of the fitted maximal effect.
SMILES,Rab9 promoter act,FLuc counter,ELG1 genotoxic,SMN2 splice enh,KinaseGlo FLuc,NPC1 promoter act
CCc1c(C)sc(NC(=O)c2ccoc2C)c1C(N)=O,20%,11µM*,8%,.,.,20%
CCc1nnc(NS(=O)(=O)c2ccc(N/C=C\C(=O)c3ccc(C)cc3)cc2)s1,-7%,19µM*,8%,23%,-3%,0%
COCc1cc(C)nc2sc(C(=O)Nc3ccccc3OC)c(N)c12,-1%,17µM*,-1%,.,.,-7%
CCCCN(CC)CCNC(=O)CCn1cnc2onc(-c3ccc(F)cc3)c2c1=O,.,-6%,.,.,.,.
O=C(Nc1nccs1)c1ccc(-c2ccc(F)c(Cl)c2)o1,?,6µM*,-1%,.,.,?
Cc1cccc(N2CCN(C(=O)c3cc4ccc5cccnc5c4[nH]3)CC2C)c1 (stereo unspecified),.,-12%,.,.,.,.
COC(=O)c1ccc(NC(=O)C(=O)c2cccn2C)cc1,0.35µM*,1.9µM*,?,0.89µM*,13µM*,0.4µM*
COc1ccc(C2=CC(c3ccc(C)cc3)n3nnnc3N2)cc1 (stereo unspecified),2%,-11%,-7%,2%,-6%,8%
C/C(=N/OC(=O)c1ccc(F)cc1)c1ccc(C)cc1,-8%,0.67µM*,1%,-6%,-6%,1%
O=C(Nc1cccc2ccccc12)N1CCOCC1,1%,-2%,1%,-4%,2%,1%
O=C(NC(C(=O)N/N=C/c1ccccc1)c1n[nH]c(=O)c2ccccc12)c1ccccc1 (stereo unspecified),?,19µM*,4%,.,.,0%
Cc1ccc(NC(=O)c2nc3nccc(C)n3n2)cc1S(=O)(=O)N1CCCCC1,.,.,10%,.,.,.
O=C(Nc1cccc(Cl)c1)c1ccc2ncsc2c1,3.5µM*,19µM*,?,.,.,4µM*
c1cncc(-c2noc(-c3ccco3)n2)c1,4µM*,?,?,-1%,-25%,3.2µM*
COC(=O)C1=C(C(=O)OC)[C@@H]2N(Cc3ccccc3)c3ccccc3[C@@]23C[C@@H](C(=O)OC)N(S(=O)(=O)c2cccs2)C3=N1,.,.,.,-7%[9.22 µM],-5%[7.66 µM],.
COc1ccc(/C=N/NC(=O)CNC(=O)COc2ccccc2)cc1,0%,-3%,-3%,5%,-2%,-2%
CSc1ccccc1NC(=O)C1CC(c2c(F)cccc2Cl)=NO1 (stereo unspecified),16%,17µM*,?,.,.,14%
CCOc1c(Cl)cc(Cl)cc1CNCCSc1nnnn1C,.,-9%,.,-12%,.,.
CCc1ccccc1NC(=O)Cn1c(=O)n(Cc2ccco2)c(=O)c2ccccc21,.,-4%,.,0%,.,.
O=C(O)c1ccc(N/N=C/c2ccc(F)c(F)c2)cc1,0.32µM*,1.7µM*,5.2µM*,1.4µM*,-8%,0.32µM*
CCN(CC)c1ccc(C(=O)OCC(=O)Nc2ncccn2)cc1,.,.,-2%,.,.,.
COc1ccc(-c2cn(Cc3cccc(OC)c3)nn2)cc1,6%,?,-1%,.,.,21%
CCOC(=O)N1CCN(C(=O)CSc2nnc(-c3ccc(C(C)(C)C)cc3)o2)CC1,-1%,3.4µM*,0%,-12%,5%,-1%
CCOc1ccc(OCC(=O)Nc2nnc3n2CCS3)cc1,.,4%,.,.,.,.
CC(=O)c1cccc(NC(=O)CSc2ccc(-c3sc(C)nc3C)nn2)c1,-3%,13µM*,-29%,.,.,-5%
SMILES,Rab9 promoter act,FLuc counter,ELG1 genotoxic,SMN2 splice enh,KinaseGlo FLuc,NPC1 promoter act
O=C(Nc1cccnc1)c1cc(-c2ccc(Br)cc2)on1,0%,2.1µM*,5.8µM*,11%,-4%,-1%
Cc1ccc(Sc2ccc(N3CCCC(C(=O)Nc4ccc(F)cc4)C3)nn2)cc1 (stereo unspecified),.,-16%,.,-2%,.,.
N#CCCn1c(=O)c(-c2ccccc2)nc2cnc(OCc3ccccc3)nc21,.,.,.,-17%,1%,.
Cc1c(C(=O)NCc2ccc3c(c2)OCO3)oc2ccc(Br)cc12,1%,-16%,8%,-10%,-4%,0%
CN=c1scc(-c2cccs2)n1/N=C/c1ccc(O)c(O)c1O,0.79µM*,1.7µM*,?,13µM*,-26%,?
Cc1ccc(S(=O)(=O)N2CCOCC2)cc1NC(=O)COC(=O)CNC(=O)c1ccc(Oc2ccccc2)cc1,-4%,1.9µM*,1%,-14%,0%,0%
O=C(Nc1ccc2c(c1)OCO2)c1cnccn1,2.5µM*,?,23%,11µM*,-25%,3.5µM*
Cc1ccc(NC(=O)c2nc[nH]c2C(=O)N2CCc3ccccc3C2)cc1,1%,6%,1%,.,.,-1%
O=C(NC1CCCCC1)c1ccc(CSc2nc3cccnc3n2Cc2ccc(F)cc2)cc1,.,-14%,.,.,.,.
CCN1C(=O)c2ccc(C(=O)NCc3ccc4c(c3)OCO4)cc2C1=O,3%,3%,2%,8%,0%,-1%
Cc1ccc(-n2nnnc2SCC(=O)Nc2ccc(N3CCN(C)CC3)cc2)c(C)c1,-11%,-2%,-1%,.,.,6%
O=C(c1cn(-c2ccccc2)nc1-c1cccs1)N(CCO)Cc1ccccc1,-6%,?,-9%,?,-3%,-1%
O=C(NCc1ccc2c(c1)CCN2C(=O)c1ccc(F)cc1)c1cc2ccccc2[nH]1,.,-3%,.,.,.,.
Cc1cccc(Nc2nc(-c3ccncc3)cs2)c1,?,17µM*,3%,-4%,1%,1%
Cc1cc(-c2nc3ncccc3o2)ccc1NC(=O)c1ccc(Cl)cc1,.,2%,.,3%,.,.
CC(/C=N/NC(=O)c1cc(C(C)(C)C)[nH]n1)=C\c1ccccc1,-1%,?,-3%,16%,0%,-1%
S=C(NCc1ccccc1)Nc1ccc2ccccc2c1,?,13µM*,?,.,.,2.2µM*
CC(=O)c1cccc(S(=O)(=O)NC2CCCCCC2)c1,-1%,-3%,1%,1%[1.84 µM],0%,-1%
O=C(N/N=C/c1ccccc1)c1ccco1,3.2µM*,13µM*,?,.,.,?
Cc1ccc(NC(=O)CSc2nc3ccc(NC(=O)c4cccs4)cc3s2)c(C)c1,.,-18%,.,.,.,.
Cc1nc2cccnc2n1-c1cccc(C(=O)NCCc2ccc(S(N)(=O)=O)cc2)c1,.,-3%,.,.,.,.
Cc1cccc(NC(=O)CCc2c(C)nn(-c3ccc(N4CCOCC4)nn3)c2C)c1,26%,15µM*,6%,.,.,28%

# Compound activity as filed in PubChem BioAssay.
